# Measurements from PubChem BioAssay.
# Active and inactive are the calls of the source.
# Columns and labels:
# [1] = binders of probe aFSTL3 on microarray, primary screen, stem cell growth factor project, biochemical, small-molecule microarray, fluorescence 635/667 (AID 1064); conditions: higher = more signal;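 further: measures binding of the biotinylated anti-FSTL3 antibody to printed compounds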
# [2] = binders from COS7 lysate, DM2A8 probe, primary screen, torsin A project, cell lysate, small-molecule microarray, fluorescence 635/667 (AID 1065); conditions: higher = more signal, COS7 lysate expressing mutant human TOR1A
# [3] = binders of probe aFGF2 on microarray, primary screen, stem cell growth factor project, biochemical, small-molecule microarray, fluorescence 635/667 (AID 1067); conditions: higher = more signal;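 further: measures binding of biotinylated aFGF2 protein to printed compounds on slides; z-score merges feature fluorescence and signal-to-noise across triplicate slides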
# [4] = binders of probe aFGF10 on microarray, primary screen, stem cell growth factor project, biochemical, small-molecule microarray, fluorescence 635/667 (AID 1071); conditions: higher = more signal;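 further: score merges 667 nm spot intensity and signal to noise from triplicate slides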
# [5] = molecular target: Neurogenic locus notch homolog protein 2 (Homo sapiens) (UniProt Q04721); experiment: Notch2 binders on small-molecule microarrays, primary screen, biochemical, small-molecule microarray, 635 nm fluorescence, stem cell growth factors (AID 1073); conditions: Notch2 binding, higher = more signal
# [6] = molecular target: Pro-neuregulin-1, membrane-bound isoform (Homo sapiens) (UniProt Q02297); experiment: NRG1 binders on small-molecule microarrays, primary screen, psychiatric disease protein project, biochemical, small-molecule microarray, fluorescence 635/667 (AID 1075); conditions: NRG1 binding, 635 nm fluorescence, higher = more signal;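 further: score combines 667 nm spot fluorescence with signal to noise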
# [7] = tested on: Neuregulin-1 EGF-like domain; experiment: binders of neuregulin-1 EGF-like domain, primary screen, biochemical, small-molecule microarray, 635 nm fluorescence (AID 1081); conditions: small-molecule microarray binding, higher = more signal;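 further: binding of the protein to compounds printed on small-molecule microarray slides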
# [8] = FRG1 promoter luciferase signal modulators, primary screen, FRG1 inhibition for FSHD, cell-based, C2C12 myotubes, firefly/Renilla luciferase, luminescence (AID 1084); conditions: higher = more signal, called active from +8 up or from −8 down
# [9] = binders of probe aFST on microarray, primary screen, stem cell growth factor project, biochemical, small-molecule microarray, fluorescence 635/667 (AID 1086); conditions: higher = more signal;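 further: score merges 667 nm fluorescence with signal-to-noise of each printed compound spot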
# [10] = binders of probe aHhip on microarray, primary screen, stem cell growth factor project, biochemical, small-molecule microarray, fluorescence 635/667 (AID 1087); conditions: higher = more signal;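 further: score merges spot fluorescence at 667nm with spot signal to noise ratio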
# [11] = tested on: PRMT1 (protein arginine N-methyltransferase 1); experiment: PRMT1 binders on small-molecule microarrays, primary screen, biochemical, small-molecule microarray, 635 nm fluorescence (AID 1088); conditions: small-molecule microarray binding, higher = more signal;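 further: binding of Prmt1 protein to compounds spotted on small-molecule microarray slides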
# [12] = yeast growth modulation, basal conditions, primary screen, YJM789 clinical isolate, OD600, 24 h (AID 1089);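 further: growth of clinical yeast isolate S. cerevisiae YJM 789 seeded 1000 cells per well; test concentration not given here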; conditions: S. cerevisiae YJM789 growth, higher = more signal, called active from +8 up or from −8 down
# [13] = fission yeast growth modulation, primary screen, strain 972, OD600, 24 h, no modulator (AID 1090);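 further: basal condition with compound alone and no growth modifier present; test concentration not given here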; conditions: S. pombe 972 growth, higher = more signal, called active from +8 up or from −8 down
# [14] = S. cerevisiae growth modulation with rapamycin, primary screen, strain BY4716, OD600, 96 h (AID 1091); conditions: higher = more signal, called active from +8 up or from −8 down; further: test concentration not given here
# [15] = molecular target: Torsin-1A-interacting protein 2 (Homo sapiens) (UniProt Q8NFQ8); experiment: LULL1 binders on small-molecule microarray, primary screen, cell lysate, human LULL1 lysate, 635/667 nm fluorescence (AID 1092); conditions: hLULL1 lysate binding, 635 nm fluorescence, higher = more signal;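 further: probe is lysate of COS7 cells overexpressing human LULL1; score merges per-feature 667 nm fluorescence with signal-to-noise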
# [16] = E. coli growth modulation, two-sided OD650, primary screen, E. coli filamentation project, strain DRC41, 24 h (AID 1093); conditions: OD650, 24 h, higher = more signal, called active from +8 up or from −8 down;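 further: MC1000 strain lacking acrAB efflux and sulA so SOS filamentation is blocked; test concentration not given here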
# [17] = small-molecule microarray binders of probe aLefty2, primary screen, biochemical, biotinylated probe, 635/667 nm fluorescence (AID 1094); conditions: higher = more signal;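 further: score merges spot fluorescence near 667 nm with spot signal-to-noise ratio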
# [18] = tested on: Noggin (protein binding on small-molecule microarray); experiment: Noggin binders on small-molecule microarray, primary screen, biochemical, 635/667 nm fluorescence (AID 1095); conditions: 635 nm fluorescence, higher = more signal;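 further: score merges 667 nm feature fluorescence with signal to noise over triplicate slides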
# [19] = molecular target: Neurogenic locus notch homolog protein 3 (Homo sapiens) (UniProt Q9UM47); experiment: NOTCH3 binders on small-molecule microarray, primary screen, biochemical, 635/667 nm fluorescence (AID 1096); conditions: NOTCH3 binding, 635 nm fluorescence, higher = more signal
# [20] = small-molecule microarray binders of probe aEGFR, primary screen, biochemical, biotinylated probe, 635/667 nm fluorescence (AID 1097); conditions: higher = more signal;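 further: probe is a biotinylated anti-EGFR antibody binding compounds printed on slides; score combines fluorescence near 667 nm and signal to noise of each spot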
# Chain of Torsin-1A-interacting protein 2 (Homo sapiens) (Q8NFQ8 whole entry, looked up): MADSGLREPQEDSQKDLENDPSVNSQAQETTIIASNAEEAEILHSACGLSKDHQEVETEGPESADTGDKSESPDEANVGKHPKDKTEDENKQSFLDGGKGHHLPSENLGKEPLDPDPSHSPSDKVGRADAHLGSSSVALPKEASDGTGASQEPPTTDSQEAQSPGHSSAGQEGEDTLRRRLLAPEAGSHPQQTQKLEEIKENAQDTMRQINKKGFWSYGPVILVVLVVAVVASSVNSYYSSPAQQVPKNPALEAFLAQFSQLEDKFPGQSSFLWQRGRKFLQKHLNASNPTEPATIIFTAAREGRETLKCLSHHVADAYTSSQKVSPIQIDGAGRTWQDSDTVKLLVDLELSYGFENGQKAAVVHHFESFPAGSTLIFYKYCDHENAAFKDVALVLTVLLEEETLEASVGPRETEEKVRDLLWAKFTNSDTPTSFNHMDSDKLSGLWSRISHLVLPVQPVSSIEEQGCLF
# Chain of Pro-neuregulin-1, membrane-bound isoform (Homo sapiens) (Q02297 whole entry, looked up, the tested form may be a part, canonical isoform): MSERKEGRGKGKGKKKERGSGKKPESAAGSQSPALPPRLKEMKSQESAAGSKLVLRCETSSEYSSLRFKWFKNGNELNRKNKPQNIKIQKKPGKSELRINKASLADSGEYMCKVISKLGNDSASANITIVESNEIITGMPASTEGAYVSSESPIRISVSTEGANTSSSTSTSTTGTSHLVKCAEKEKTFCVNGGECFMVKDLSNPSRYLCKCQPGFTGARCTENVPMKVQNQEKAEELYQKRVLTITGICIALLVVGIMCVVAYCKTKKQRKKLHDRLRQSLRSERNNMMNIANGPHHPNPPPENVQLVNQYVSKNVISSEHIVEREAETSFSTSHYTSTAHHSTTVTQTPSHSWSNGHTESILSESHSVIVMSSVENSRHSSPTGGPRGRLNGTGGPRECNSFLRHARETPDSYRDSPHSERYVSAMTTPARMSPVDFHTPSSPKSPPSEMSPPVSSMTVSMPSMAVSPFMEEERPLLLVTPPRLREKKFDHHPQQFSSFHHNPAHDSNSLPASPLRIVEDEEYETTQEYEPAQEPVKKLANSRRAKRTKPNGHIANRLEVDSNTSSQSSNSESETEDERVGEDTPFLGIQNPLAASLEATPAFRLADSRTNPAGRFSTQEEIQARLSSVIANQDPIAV
# Chain of Neurogenic locus notch homolog protein 3 (Homo sapiens) (Q9UM47 whole entry, looked up): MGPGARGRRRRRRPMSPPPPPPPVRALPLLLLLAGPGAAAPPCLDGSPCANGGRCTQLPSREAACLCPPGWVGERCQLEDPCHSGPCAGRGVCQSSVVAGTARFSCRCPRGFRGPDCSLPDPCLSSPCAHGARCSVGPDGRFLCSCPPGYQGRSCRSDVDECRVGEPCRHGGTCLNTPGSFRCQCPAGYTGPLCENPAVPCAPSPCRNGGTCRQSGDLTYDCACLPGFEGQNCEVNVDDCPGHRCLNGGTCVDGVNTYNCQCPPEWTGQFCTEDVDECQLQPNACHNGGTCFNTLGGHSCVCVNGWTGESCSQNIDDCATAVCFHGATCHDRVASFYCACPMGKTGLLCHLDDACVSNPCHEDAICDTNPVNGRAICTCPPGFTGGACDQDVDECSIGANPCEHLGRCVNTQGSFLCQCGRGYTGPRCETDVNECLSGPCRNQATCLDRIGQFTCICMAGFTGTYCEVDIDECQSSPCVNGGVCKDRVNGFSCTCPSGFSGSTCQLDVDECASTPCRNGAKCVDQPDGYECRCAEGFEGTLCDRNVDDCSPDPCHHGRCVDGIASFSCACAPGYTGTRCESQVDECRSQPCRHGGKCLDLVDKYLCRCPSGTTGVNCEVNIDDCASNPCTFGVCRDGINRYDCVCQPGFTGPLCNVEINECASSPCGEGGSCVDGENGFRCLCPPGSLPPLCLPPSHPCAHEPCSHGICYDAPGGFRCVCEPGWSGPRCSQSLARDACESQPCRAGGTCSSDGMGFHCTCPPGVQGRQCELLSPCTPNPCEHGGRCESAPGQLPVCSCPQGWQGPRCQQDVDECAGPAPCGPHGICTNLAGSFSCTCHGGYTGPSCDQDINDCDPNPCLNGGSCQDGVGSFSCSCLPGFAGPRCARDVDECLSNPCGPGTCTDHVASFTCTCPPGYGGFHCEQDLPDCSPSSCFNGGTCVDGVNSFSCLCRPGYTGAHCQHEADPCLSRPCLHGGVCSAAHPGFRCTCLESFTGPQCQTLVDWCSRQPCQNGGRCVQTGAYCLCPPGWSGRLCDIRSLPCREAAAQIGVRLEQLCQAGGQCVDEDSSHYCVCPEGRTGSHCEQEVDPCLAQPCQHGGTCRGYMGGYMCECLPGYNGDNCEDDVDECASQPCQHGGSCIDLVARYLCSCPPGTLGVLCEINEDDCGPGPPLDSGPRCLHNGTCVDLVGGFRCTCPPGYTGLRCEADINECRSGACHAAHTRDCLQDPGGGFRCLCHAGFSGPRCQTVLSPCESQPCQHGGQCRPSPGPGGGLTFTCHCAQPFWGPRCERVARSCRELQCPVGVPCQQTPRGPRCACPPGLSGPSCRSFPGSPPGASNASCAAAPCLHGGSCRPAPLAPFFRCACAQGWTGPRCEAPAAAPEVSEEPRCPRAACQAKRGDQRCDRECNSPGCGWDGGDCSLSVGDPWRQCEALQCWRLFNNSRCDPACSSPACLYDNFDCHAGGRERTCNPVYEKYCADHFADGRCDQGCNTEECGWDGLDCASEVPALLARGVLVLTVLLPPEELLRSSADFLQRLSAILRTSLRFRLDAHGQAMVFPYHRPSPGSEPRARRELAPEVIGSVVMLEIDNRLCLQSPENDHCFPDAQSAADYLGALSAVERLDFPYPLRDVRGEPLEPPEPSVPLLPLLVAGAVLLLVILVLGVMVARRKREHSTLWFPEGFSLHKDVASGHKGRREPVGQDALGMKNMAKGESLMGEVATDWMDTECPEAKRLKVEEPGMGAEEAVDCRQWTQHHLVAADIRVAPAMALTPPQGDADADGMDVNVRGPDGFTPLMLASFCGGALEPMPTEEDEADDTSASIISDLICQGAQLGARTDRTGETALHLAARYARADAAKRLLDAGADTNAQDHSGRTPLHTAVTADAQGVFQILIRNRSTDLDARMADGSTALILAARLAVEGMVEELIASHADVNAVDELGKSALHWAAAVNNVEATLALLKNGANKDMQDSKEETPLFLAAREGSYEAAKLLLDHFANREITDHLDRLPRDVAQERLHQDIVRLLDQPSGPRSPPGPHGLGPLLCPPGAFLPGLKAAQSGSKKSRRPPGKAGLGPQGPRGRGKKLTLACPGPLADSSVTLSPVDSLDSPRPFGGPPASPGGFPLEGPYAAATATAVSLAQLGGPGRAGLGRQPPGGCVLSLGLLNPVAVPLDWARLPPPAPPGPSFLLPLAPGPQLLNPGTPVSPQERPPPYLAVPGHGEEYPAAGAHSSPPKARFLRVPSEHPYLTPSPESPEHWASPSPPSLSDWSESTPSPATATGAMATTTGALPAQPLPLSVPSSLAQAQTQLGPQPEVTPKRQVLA
Structure (SMILES),composite z-score [1],composite z-score [2],composite z-score [3],composite z-score [4],composite z-score [5],composite z-score [6],composite z-score [7],z-score [8],composite z-score [9],composite z-score [10],composite z-score [11],z-score [12],z-score [13],z-score [14],composite z-score [15],z-score [16],composite z-score [17],composite z-score [18],composite z-score [19],composite z-score [20]
CS(=O)(=O)CCOC(=O)C1=CC(CCCO)=CC(c2cccs2)N(Cc2cc3c(cc2Br)OCO3)C=C1C(=O)OCCS(C)(=O)=O (stereo not given),-0.281,0.24,0.0737,0.517,1.5,1.88,1.31,-1.91 (inactive),0.827,0.463,1.56,0.187 (inactive),-1.16 (inactive),-0.919 (inactive),2.82,0.734 (inactive),-0.0379,0.91,1.06,0.0503
CN(C)CCCCNC(=O)[C@H]1C[C@H]2C(=O)N[C@@H](Cc3ccccc3)C(=O)N2[C@H]1c1ccc(O)cc1,-0.289,0.703,-0.0805,0.934,1.37,1.65,1.22,1.85 (inactive),0.748,0.107,1.54,-0.368 (inactive),0.523 (inactive),-1.4 (inactive),0.248,1.12 (inactive),0.0274,1.66,1.11,0.116
N#Cc1ccc(NN2C(C(O)C3CCCCC3)C=CC3C(=O)N(c4ccccc4)C(=O)C32)cc1 (stereo not given),0.0086,-0.433,0.0429,0.461,1.58,1.31,1.33,-0.585 (inactive),1.38,0.754,1.45,-0.21 (inactive),0.661 (inactive),2.46 (inactive),3.26,-1.08 (inactive),0.217,-0.0519,1.03,0.0065
CCC[C@@H]1C=C(C(=O)O)[C@H](c2ccc(C)cc2)N1S(=O)(=O)c1ccc(C)cc1,-0.0973,0.0641,0.0485,0.854,1.35,1.79,1.26,-1.09 (inactive),0.648,0.099,0.844,-0.545 (inactive),0.249 (inactive),-0.34 (inactive),3.68,-0.499 (inactive),0.0943,-0.327,0.62,0.0992
CC(C)C(O)C1C=CC2C(=O)N(c3ccccc3)C(=O)C2N1Nc1ccc(C#N)cc1 (stereo not given),0.946,0.303,0.238,1.07,1.7,1.72,1.23,0.596 (inactive),1.49,-0.168,1.04,-0.108 (inactive),0.349 (inactive),1.39 (inactive),3.17,-0.364 (inactive),0.576,-0.388,0.903,0.154
COCCCNC(=O)[C@@]1(C)c2ccccc2C(=O)N(Cc2cc(C(F)(F)F)cc(C(F)(F)F)c2)[C@H]1c1ccc(CO)cc1,0.472,-1.39,-0.103,-0.635,-0.664,1.59,0.738,-1.29 (inactive),-0.0412,-0.134,1.55,-0.122 (inactive),0.585 (inactive),-0.777 (inactive),3.01,0.666 (inactive),-0.166,-1.08,-0.134,-0.26
CC(C)c1ccc(NN2C(C(O)c3ccc(N(C)C)cc3)C=CC3C(=O)N(c4ccccc4)C(=O)C32)cc1 (stereo not given),-0.145,1.43,0.0485,0.405,1.5,1.88,1.12,2.3 (inactive),1.46,-0.166,1.56,0.372 (inactive),1.26 (inactive),0.197 (inactive),3.34,-0.158 (inactive),0.188,0.109,1.03,-0.027
COc1ccc(NN2C(C(O)c3ccc(OC)c(OCc4ccccc4)c3)C=CC3C(=O)N(C4CCCCC4)C(=O)C32)cc1 (stereo not given),0.243,-0.116,0.136,0.395,1.56,1.4,0.936,0.0498 (inactive),0.857,0.0749,1.3,-0.352 (inactive),0.225 (inactive),-0.724 (inactive),3.24,0.644 (inactive),0.0225,0.181,1.05,-0.0688
[N-]=[N+]=NCc1ccccc1C[C@]1(C(=O)NCCN2CCOCC2)N=C(c2ccc(OCCCO)cc2)O[C@H]1c1ccccc1N=[N+]=[N-],0.446,0.57,0.0618,0.855,1.57,1.6,1.29,-0.653 (inactive),1.25,-0.236,1.56,-0.886 (inactive),0.246 (inactive),2.86 (inactive),2.73,1.16 (inactive),0.149,-0.0313,1.1,0.0488
CN(C)C(=O)[C@@]1(CCC(=O)OC(C)(C)C)N=C(c2ccc(OCCCO)cc2)O[C@H]1c1ccccc1,1.01,2.11,0.112,0.31,-0.282,1.92,1.33,-0.624 (inactive),0.356,0.597,1.41,-0.365 (inactive),-0.0946 (inactive),-0.213 (inactive),3.55,-0.444 (inactive),0.346,0.94,0.0453,0.0197
C#CCN(C(/C=C/c1ccccc1)CO)C(C(=O)O)c1ccccc1 (stereo not given),-0.27,-0.769,-0.159,0.263,0.0504,-0.165,-0.435,1.2 (inactive),-0.652,-0.284,-1.05,0.339 (inactive),-1.13 (inactive),0.148 (inactive),-0.595,2.19 (inactive),-0.0849,0.274,-0.715,-0.101
CN1C(=O)C2C=CC(C(O)c3ccccn3)N(Nc3ccccc3)C2C1=O (stereo not given),-0.0437,1.11,-0.0985,0.479,0.766,0.838,0.684,0.595 (inactive),0.113,0.176,0.949,0.826 (inactive),0.632 (inactive),1.23 (inactive),0.68,-0.324 (inactive),0.0524,0.021,0.186,-0.0746
CC=CC(O)C1C=CC2C(=O)N(c3ccccc3)C(=O)C2N1Nc1ccc(C(C)C)cc1 (stereo not given),0.0035,0.238,0.125,0.771,1.65,1.52,1.26,0.715 (inactive),1.16,-0.0024,1.53,0.842 (inactive),0.877 (inactive),1.06 (inactive),3.13,-1.71 (inactive),0.183,0.321,1.05,0.14
O=C1OCC=C[C@H]2OC34C=CCN(c5ccc6ccccc6c5)C(=O)[C@H]3N(CCCO)C(=O)[C@@H]4[C@@H]12 (stereo not given in full),0.714,-2.17,-0.102,-0.657,-0.894,-0.0772,1.59,0.389 (inactive),-0.234,0.0515,-0.3,0.0281 (inactive),-0.318 (inactive),0.0596 (inactive),-0.309,0.993 (inactive),0.0061,0.0654,0.0404,-0.186
CC(C)C[C@@H]1NC(=O)[C@@H]2C[C@H](C(=O)NCCCCCC[N+](C)(C)C)[C@H](c3ccc(O)cc3)N2C1=O,-0.0515,0.349,-0.112,0.154,-0.344,1.57,1.46,1.97 (inactive),0.0819,-0.271,1.56,0.633 (inactive),0.904 (inactive),0.445 (inactive),3.21,0.266 (inactive),-0.0437,0.857,0.873,-0.176
CCOC(=O)C1=CCC(c2ccc([N+](=O)[O-])cc2)N(S(=O)(=O)c2ccc(C)cc2)C1 (stereo not given),0.557,-0.0288,-0.0878,0.294,0.716,0.459,0.81,-2.47 (inactive),0.406,-0.174,-0.394,1.33 (inactive),2.26 (inactive),4.61 (inactive),1.28,0.638 (inactive),0.0478,-0.281,0.422,0.0296
C=C(COC)C(=O)CC[C@@H](OC(=O)c1cccnc1)c1ccc(CO)o1,-0.376,0.0139,-0.085,-0.0132,0.167,1.16,0.645,0.614 (inactive),0.0848,0.274,1.35,0.692 (inactive),-0.0164 (inactive),-0.336 (inactive),0.991,0.255 (inactive),-0.21,0.817,0.574,-0.137
COCCOC(=O)N1C(=O)[C@@]2(c3cc(C#CCNC(N)=O)ccc31)[C@H](c1ccccc1OCCO)N1[C@H](c3ccccc3)[C@H](c3ccccc3)OC(=O)[C@H]1[C@@H]2C(N)=O,-0.309,0.092,-0.171,0.244,0.77,0.429,0.874,-1.33 (inactive),0.477,-0.284,1.55,1.86 (inactive),1.59 (inactive),3.25 (inactive),-0.0889,-0.244 (inactive),-0.0823,1.1,1.09,-0.0512
NCCCCCCNC(=O)[C@H]1C[C@H]2C(=O)NCC(=O)N2[C@H]1c1cccc(OCCO)c1,-0.196,0.615,-0.0647,0.477,0.363,0.933,1.13,1.03 (inactive),0.0417,-0.0994,1.58,0.23 (inactive),-1.12 (inactive),-0.442 (inactive),1.59,1.1 (inactive),0.0537,1.5,1.15,-0.034
COc1ccc(C(O)C2C=CC3C(=O)N(C)C(=O)C3N2Nc2ccccc2)cc1OCc1ccccc1 (stereo not given),0.008,0.174,0.0258,0.386,1.28,1.94,1.31,-1.1 (inactive),0.346,0.208,1.49,-4.02 (inactive),1.11 (inactive),0.317 (inactive),3.41,-1.2 (inactive),0.287,0.102,0.742,0.0099
